Bioassay records from PubChem.
14-3-3 Bad inh – inhibitors of 14-3-3 zeta/Bad binding, primary screen, biochemical, TR-FRET, bovine 14-3-3 zeta; 14-3-3 protein zeta/delta (Bos taurus), P63103; TR-FRET 14-3-3zeta/Dy647-pBad peptide displacement, 1 h; inhibition, % at 21.7 µM; actives 0.71% (n = 220,000);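 active = inhibition above about 70%, limit read from the data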;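 note: 0% = full 14-3-3 plus peptide FRET controls and 100% = background without 14-3-3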
MCL1 BIM primary – inhibitors of MCL1 binding to BIM-BH3, primary screen, biochemical, fluorescence polarization; actives 0.68% (n = 320,000); Induced myeloid leukemia cell differentiation protein Mcl-1 (Homo sapiens), Q07820; inhibition, % at 10.9 µM; GST-MCL1 / FITC-Bim-BH3 fluorescence polarization;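 active = inhibition above the mean inhibition of all tested compounds plus 3 SD, set per campaign, cut at about 40% in these data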;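 note: 0% = DMSO wells and 100% = unlabeled Bim-BH3 peptide control; higher means more loss of mP so more displacement of Bim peptide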
Target sequence (Q07820 whole entry, looked up): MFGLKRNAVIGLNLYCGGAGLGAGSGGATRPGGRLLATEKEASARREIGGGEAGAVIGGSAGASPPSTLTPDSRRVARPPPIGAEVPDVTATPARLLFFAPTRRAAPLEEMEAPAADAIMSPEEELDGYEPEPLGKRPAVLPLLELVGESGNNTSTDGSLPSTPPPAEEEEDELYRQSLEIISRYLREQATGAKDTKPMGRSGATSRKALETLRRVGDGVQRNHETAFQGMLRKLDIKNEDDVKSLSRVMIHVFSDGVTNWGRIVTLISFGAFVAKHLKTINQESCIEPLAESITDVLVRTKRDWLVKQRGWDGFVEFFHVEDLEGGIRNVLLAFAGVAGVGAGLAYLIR
Bim-Mcl-1 – inhibitors of Bim peptide binding to Mcl-1, primary screen, biochemical, bead-based flow cytometry, multiplex; inhibition, % at 10 µM; AID 1009, 2008; Bim peptide-Mcl-1 binding; Induced myeloid leukemia cell differentiation protein Mcl-1 (Homo sapiens), Q07820; actives 0.1% (n = 190,000); in the data active = inhibition above about 40%;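 note: 0% = no compound tracer wells and 100% = peptide blocker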
Mcl1-Bid inh – Mcl-1/Bid binding inhibitors, primary screen, biochemical, TR-FRET, 1536-well. inhibition, % at 21.7 µM. TR-FRET Mcl-1/Bid-Dy647 peptide binding. Induced myeloid leukemia cell differentiation protein Mcl-1 (Homo sapiens), Q07820. actives 0.97% (n = 220,000);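 active = compounds that cut the binding signal by more than half at the single screening dose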;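 note: His-tagged Mcl-1 with europium anti-His antibody binding Bid BH3 peptide; 0% = Mcl-1 plus peptide wells and 100% = peptide-only wells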
Mcl1 Noxa PPI – Mcl-1/Noxa binding inhibitors, primary screen, biochemical, TR-FRET, 1536-well; TR-FRET Mcl-1/Noxa peptide binding, 2 h; Induced myeloid leukemia cell differentiation protein Mcl-1 (Homo sapiens), Q07820; inhibition, % at 21.7 µM; AID 1022, 2008; actives 1.5% (n = 220,000);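 active = compounds that cut the protein-peptide binding signal by more than 50% relative to plate controls in a single-dose test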;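 note: His-tagged Mcl-1 with rhodamine Noxa BH3 peptide and terbium anti-His antibody; 0% = Mcl-1 plus Noxa peptide wells and 100% = peptide-only wells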
Bcl-xL conf – Bcl-xL inhibitors blocking Bim BH3 binding, confirmation, counter-screen for MCL1 inhibitor project, biochemical, fluorescence polarization | shares compounds with MCL1 BIM primary | GST-Bcl-xL / FITC-Bim BH3 peptide FP binding | inhibition, % at 10.9 µM | actives 54% (n = 1,700);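 active = inhibition above a cutoff equal to the mean inhibition of all tested compounds plus 3 SD, cut at about 30% in these data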;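 note: 0% = DMSO wells and 100% = unlabeled Bim BH3 control peptide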
MCL1 BIM confirm – inhibitors of MCL1 binding to BIM-BH3, confirmation, biochemical, fluorescence polarization, triplicate; shares compounds with MCL1 BIM primary; GST-MCL1 / FITC-Bim-BH3 fluorescence polarization; inhibition, % at 10.9 µM; actives 61% (n = 1,700);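 active = inhibition above the average of all tested compounds plus 3 SD, cut at about 40% in these data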;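 note: 0% = DMSO wells and 100% = unlabeled Bim-BH3 control peptide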
* = called active by the depositor; x = no result shown; + = active, no number. Compounds with a hit are over-represented: about 2.5% of the library has one in this group of screens.

SMILES	14-3-3 Bad inh	MCL1 BIM primary	Bim-Mcl-1	Mcl1-Bid inh	Mcl1 Noxa PPI	Bcl-xL conf	MCL1 BIM confirm
Cc1cc(C(=O)COC(=O)COc2ccccc2C#N)c(C)n1CC1CCCO1 (configuration not stated)	x	-6	x	x	x	x	x
O=C1COc2ccc(C(=O)COC(=O)/C=C/c3ccc(Br)o3)cc2N1	x	73*	x	x	x	4	51*
O=C(NC12CC3CC(CC(C3)C1)C2)c1cnccn1	-8	53*	-5	-14	12	29	40*
COc1ccc(OC)c(/C=C/c2nc3ccccc3[nH]c2=O)c1	x	83*	x	x	x	98*	99*
COC(=O)CNC(=O)CN1c2cccc3cccc(c23)S1(=O)=O	-7	7	-4	-10	7	x	x
Cc1ccc(S(=O)(=O)Nc2ccccc2C(=O)OC(C)C(=O)Nc2ccc3ccccc3c2)cc1[N+](=O)[O-] (configuration not stated)	7	-5	-3	-16	0	x	x
COC1CCCN(Cc2c(C(=O)N3CCN(C4CCCCC4)CC3)nc3ccccn23)C1 (configuration not stated)	x	70*	x	x	x	40*	42*
COc1ccccc1C(=O)CSc1nnc(-c2ccco2)o1	9	2	0	-6	4	x	x
CC(=O)Nc1ccc(Nc2c3c4c(cccc4n(C)c2=O)C(=O)c2ccccc2-3)cc1	-1	+	-2	3	23	181*	+
CC(C)(C)c1ccc(C(=O)Nc2cccc3ncccc23)cc1	x	90*	x	x	x	116*	143*
O=c1cc(-c2ccccc2)nc(SCc2ccc(Cl)cc2)[nH]1	-4	4	4	8	14	x	x
CC(C)c1cccc(OCCCCN(C)C)c1	0	-4	0	8	21	x	x
COc1cccc2c1C(=O)c1c(O)c3c(c(O)c1C2=O)C[C@](O)(C(C)=O)C[C@H]3O[C@@H]1C[C@@H](N)[C@@H](O)[C@@H](C)O1	x	+	x	x	x	+	+
COc1ccc(N=Nc2nc3ccc(Br)cc3n2C)cc1	4	+	0	-3	20	88*	116*
COc1cc(C)ccc1OCCON1C(=O)CCC1=O	-5	7	0	-31	8	x	x
NC(=O)c1c(NC(=O)C2CC=CCC2C(=O)O)sc2c1CCCCC2 (configuration not stated)	x	41*	x	x	x	20	20
O=C(/C=C/c1ccco1)NC(=S)Nc1ccc(C(=O)O)cc1	x	67*	x	x	x	26	39
COc1ccc(S(=O)(=O)N(C)C)cc1NCC(=O)Nc1ccc(F)cc1F	-8	-9	-4	-10	15	x	x
Cc1ccc(S(=O)(=O)N(C)C)cc1NC(=O)COC(=O)C1CCN(S(=O)(=O)c2cccs2)CC1	x	-4	x	x	x	x	x
COC(=O)CCC(=O)OC1(C)C(=O)C2=COC(c3ccc(OC)cc3)=CC2=C(Br)C1=O (configuration not stated)	13	56*	x	-41	50*	32*	57*
Cn1c(SCC(=O)Nc2nncs2)nnc1C1CC1	x	46*	x	x	x	11	29
COc1cc(C(=O)N2CCN(Cc3ccccc3C(F)(F)F)CC2)cc(OC)c1OC	35	-2	-3	48	40	x	x
